Among the test systems are DU-145 prostate; K-562 leukemia; MALME-3M melanoma; MDA-MB-231 breast; RXF 393 renal; SF-268 CNS; SF-539 CNS; UACC-257 melanoma; M14 melanoma; HCT-15 colon; HT29 colon; SNB-75 CNS; SNB-19 CNS; U251 CNS; PC-3 prostate; SK-MEL-5 melanoma; UACC-62 melanoma; LOX IMVI melanoma; SK-MEL-28 melanoma.
Holding throughout (assay): NCI-60 one-dose screen, 48 h (100 = growth as untreated, 0 = no growth, -100 = all killed)
Common to all, as to conditions: 10 µM unless noted

Structures are written as SMILES. About 83,000 compounds went through this panel and 20% of them were active in at least one assay; those are over-represented in the sample as a whole.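 Values shown are percent growth following 48 h exposure of cells in 96-well plates to a single concentration of compound; below 10 was considered active.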 Values without a mark were called inactive. Calls of active or inactive are those of the source.

Take `CCCN(CCC)CC(O)COc1ccccc1C(=O)Nc1ccccc1` (configuration not stated): the growth with DU-145 prostate was 96.8%; with K-562 leukemia it was 22.3%; with MALME-3M melanoma it was 62%; in the test with MDA-MB-231 breast, 96.5%; in the test with RXF 393 renal it was 52.5%; in the test on SF-268 CNS, 73.8%. For the same compound, the growth was 77.3% in the test on SF-539 CNS; 61.5% with UACC-257 melanoma; 69.3% in the test with M14 melanoma; 72.8% in the test on HCT-15 colon; 71.3% in the test with HT29 colon; 56.2% with SNB-75 CNS. For the same compound, the growth in the test with SNB-19 CNS is 94.6%; in the test on U251 CNS, 60.4%; in the test on PC-3 prostate it was 70.2%; in the test with SK-MEL-5 melanoma, 53.3%; with UACC-62 melanoma, 48.1%; in the test with LOX IMVI melanoma, 56.8%. Besides, the growth in the test on SK-MEL-28 melanoma is 65.2%.
With `CC(=O)O[C@H]1[C@H](CC#CC#CC[C@@H]2C[C@]3(C)[C@H]4CC=C5[C@H]6[C@@H](C)[C@H](C)CC[C@]6(C(=O)NCCN(CCN)CCN)CC[C@@]5(C)[C@]4(C)CC[C@H]3C(C)(C)[C@H]2OC(C)=O)C[C@]2(C)[C@H]3CC=C4[C@H]5[C@@H](C)[C@H](C)CC[C@]5(C(=O)NCCN(CCN)CCN)CC[C@@]4(C)[C@]3(C)CC[C@H]2C1(C)C`, the growth was 86% in the test on DU-145 prostate; 18.3% with K-562 leukemia; 67.8% in the test on MALME-3M melanoma; 59.6% in the test with MDA-MB-231 breast; 57.9% in the test on RXF 393 renal; 87.1% in the test on SF-268 CNS. In addition, the growth in the test with SF-539 CNS was 84.2%; in the test on UACC-257 melanoma it was 96%; in the test on M14 melanoma, 63.1%; with HCT-15 colon, 26.8%; with HT29 colon it was 58.1%; in the test with SNB-75 CNS it was 68.1%. Moreover, the growth is 31.9% in the test on SNB-19 CNS; 36.2% in the test on U251 CNS; 51.7% in the test with PC-3 prostate; 92.2% in the test on SK-MEL-5 melanoma; 40.9% in the test with UACC-62 melanoma; 50.9% in the test on LOX IMVI melanoma. Further, the growth in the test with SK-MEL-28 melanoma is 85%.
Take `O=C(NO)c1ccc(NCc2csc3ccccc23)cc1`: the growth was 54.3% in the test on DU-145 prostate; 62% with K-562 leukemia; 60.8% in the test on MALME-3M melanoma; 60.9% in the test with MDA-MB-231 breast; 71.2% with RXF 393 renal; 68.8% in the test with SF-268 CNS. Moreover, the growth in the test with SF-539 CNS was 70.3%; in the test on UACC-257 melanoma, 70.2%; in the test on M14 melanoma, 59.4%; in the test with HCT-15 colon, 39%; with HT29 colon, 79.2%; in the test on SNB-75 CNS, 56%. In addition, the growth in the test with SNB-19 CNS is 69.5%; in the test with U251 CNS, 57.4%; with PC-3 prostate it was 52.4%; in the test with SK-MEL-5 melanoma, 74.4%; in the test on UACC-62 melanoma, 57.8%; with LOX IMVI melanoma, 71.6%. Further, in the test on SK-MEL-28 melanoma, the growth was 91.2%.
Turning to `Nc1nc(N)c2cc(Sc3ccc(Cl)cc3)ccc2n1`, the growth in the test with DU-145 prostate is 29.7%; in the test with K-562 leukemia, 4.88% (active); in the test with MALME-3M melanoma it was 56.7%; with MDA-MB-231 breast, 31.3%; with RXF 393 renal it was 42.4%; with SF-268 CNS, 31.1%. In addition, the growth in the test with SF-539 CNS was 35%; with UACC-257 melanoma it was 40.1%; in the test on M14 melanoma it was 27.8%; in the test with HCT-15 colon, 20.5%; in the test on HT29 colon it was 14.8%; with SNB-75 CNS it was 48.2%. The growth in the test with SNB-19 CNS is 40%; in the test with U251 CNS, 24.7%; in the test on PC-3 prostate, 25.2%; in the test on SK-MEL-5 melanoma it was 17.8%; with UACC-62 melanoma, 24.4%; in the test with LOX IMVI melanoma it was 27%. Besides, the growth with SK-MEL-28 melanoma was 54%.
Turning to `O=C(c1ccc(C(F)(F)F)c(Cl)c1)N(Cc1ccc(Cl)cc1)c1ccc(-c2cc(C(F)(F)F)[nH]n2)c(O)c1`, the growth was 12.8% with DU-145 prostate; 7.36% (active) with K-562 leukemia; 1.34% (active) in the test with MALME-3M melanoma; -35.7% (active) in the test with MDA-MB-231 breast; -9.88% (active) in the test with RXF 393 renal; 7.06% (active) in the test with SF-268 CNS. In addition, the growth is 2.09% (active) with SF-539 CNS; 10.3% in the test with UACC-257 melanoma; 10.9% in the test on M14 melanoma; 7.04% (active) in the test with HCT-15 colon; 5.34% (active) in the test on HT29 colon; 10.3% in the test on SNB-75 CNS. In addition, the growth in the test with SNB-19 CNS was 26.2%; with U251 CNS, 4.18% (active); in the test on PC-3 prostate, 11.2%; in the test on SK-MEL-5 melanoma it was -42.9% (active); in the test with UACC-62 melanoma, 14.5%; with LOX IMVI melanoma, 4.7% (active). Besides, the growth with SK-MEL-28 melanoma is 30.8%.
As for `O=c1[nH]c2ccccc2n2cc3cccnc3c12`, the growth in the test on DU-145 prostate is 87.5%; with K-562 leukemia, 47.2%; in the test with MALME-3M melanoma, 116%; in the test on MDA-MB-231 breast, 65.7%; with RXF 393 renal, 80.8%; in the test with SF-268 CNS it was 79.3%. In addition, the growth is 75.5% in the test on SF-539 CNS; 97.1% in the test with UACC-257 melanoma; 84.1% in the test on M14 melanoma; 70.2% with HCT-15 colon; 42.3% in the test with HT29 colon; 86.2% in the test with SNB-75 CNS. Also, the growth with SNB-19 CNS is 71%; in the test with U251 CNS it was 76.6%; in the test on PC-3 prostate it was 84.7%; in the test on SK-MEL-5 melanoma, 73.2%; in the test with UACC-62 melanoma, 53%; in the test on LOX IMVI melanoma it was 65.6%. Further, the growth with SK-MEL-28 melanoma was 107%.
`CN(CCO)c1ccc(N2Cc3ccccc3OC3=C2C(=O)c2c(O)ccc(O)c2C3=O)cn1`: the growth was -98.8% (active) in the test on DU-145 prostate; -1.58% (active) in the test on K-562 leukemia; -86.1% (active) in the test with MALME-3M melanoma; -90.2% (active) with MDA-MB-231 breast; -96.6% (active) in the test with RXF 393 renal; -59.7% (active) in the test with SF-268 CNS. Besides, the growth in the test with SF-539 CNS is -68.9% (active); with UACC-257 melanoma, -91.6% (active); in the test on M14 melanoma, -89% (active); with HCT-15 colon, -83.6% (active); with HT29 colon it was -49% (active); in the test on SNB-75 CNS it was -13.7% (active). For the same compound, the growth was 6.43% (active) in the test with SNB-19 CNS; -24.8% (active) in the test with U251 CNS; -14.8% (active) in the test on PC-3 prostate; -94.9% (active) with SK-MEL-5 melanoma; -88.3% (active) in the test on UACC-62 melanoma; -86.6% (active) with LOX IMVI melanoma. Also, in the test on SK-MEL-28 melanoma, the growth is -83.4% (active).
As for `[O-]/[N+](=C\c1ccccc1)CC1(O)CCCCC1`, the growth in the test on DU-145 prostate is 109%; with K-562 leukemia, 95.7%; in the test on MALME-3M melanoma, 108%; with MDA-MB-231 breast, 101%; with RXF 393 renal, 107%; with SF-268 CNS, 105%. Further, the growth was 97% with SF-539 CNS; 102% in the test on UACC-257 melanoma; 109% in the test with M14 melanoma; 98.4% in the test with HCT-15 colon; 102% in the test with HT29 colon; 81.1% in the test with SNB-75 CNS. The growth in the test with SNB-19 CNS was 99.4%; in the test on U251 CNS it was 97.6%; with PC-3 prostate, 108%; in the test on SK-MEL-5 melanoma, 105%; in the test on UACC-62 melanoma, 102%; with LOX IMVI melanoma, 101%. Besides, the growth in the test on SK-MEL-28 melanoma is 106%.
